Out of some 360,000 compounds screened, about 3,700 (1%) were called active. What follows is part of a selection rich in actives, with near analogues and random picks from the rest. A number with no mark means an inactive call. Rule as the data show it: active = activation above about 30%; inactive = the rest.
These compounds were tested against D(1A) dopamine receptor (Homo sapiens) (UniProt P21728) (assay: Allosteric Agonists of the Human D1 Dopamine Receptor: qHTS). Conditions: HEK293 T-REx D1 cells, calcium flux, agonist mode; at 2 µM; stronger effect = higher value.
Chain of D(1A) dopamine receptor (Homo sapiens) (P21728 whole entry, looked up): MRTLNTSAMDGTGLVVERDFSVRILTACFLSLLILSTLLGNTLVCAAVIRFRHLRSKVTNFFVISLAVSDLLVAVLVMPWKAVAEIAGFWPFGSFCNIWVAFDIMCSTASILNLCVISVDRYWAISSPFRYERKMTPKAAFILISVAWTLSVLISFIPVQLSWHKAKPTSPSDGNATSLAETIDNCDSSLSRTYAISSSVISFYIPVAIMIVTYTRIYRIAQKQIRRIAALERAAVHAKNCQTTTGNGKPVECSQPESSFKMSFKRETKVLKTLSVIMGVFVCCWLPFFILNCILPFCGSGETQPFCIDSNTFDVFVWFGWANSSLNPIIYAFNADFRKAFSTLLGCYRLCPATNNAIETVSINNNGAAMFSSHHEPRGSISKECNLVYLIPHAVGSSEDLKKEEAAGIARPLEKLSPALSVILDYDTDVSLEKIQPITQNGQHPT
Summary of the method: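 Agonism was scored from calcium flux recorded over 180 s (1 read/s) after pintool compound addition, following a 10-cycle baseline. Cells were inducible force-coupled HEK293 TREx D1, plated overnight at 30 C and loaded with no-wash calcium dye.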
Compound COc1cc(OC)c(OC)cc1/C=C/c1nc2cc3ccccc3cc2c(=O)n1-c1ccc(F)c(Cl)c1 has an activation of 0.411%. Work on O=C(CC(c1cccs1)N1Cc2ccccc2C1=O)Nc1ccc(F)c(F)c1 (stereo unspecified) yielded an activation of 10.6%. In the case of Cc1ccc(S(=O)(=O)NC(N)=NCCC[C@@H](NC(=O)CNC(=O)c2ccccc2)C(=O)Nc2cc(C(F)(F)F)ccc2Cl)cc1, the activation is reported as 4.3%. In the case of CCc1ccc(-c2nn(-c3ccccc3C)cc2C(=O)N2CCN(C3CCS(=O)(=O)C3)CC2)cc1 (stereo unspecified), the activation is reported as 1.59%. O=S(=O)(c1ccc(OCC(O)CN2CCN(c3ccccc3Cl)CC2)cc1)N1CCOCC1 (stereo unspecified) was tested, and the activation was 105% (active). With Cc1cc(C(=O)NNC(=S)Nc2ccccc2C)cs1 the activation was 2.41%. In the case of CCOc1cc(/C=C(\C#N)C(=O)Nc2ccccc2C)ccc1OCc1cc(=O)n2nc(CC)sc2n1, the activation is reported as 5.19%. For CCN(CC)S(=O)(=O)c1ccc2c(c1)N(CC(=O)NCC(C)c1ccccc1)C(=O)CO2 (stereo unspecified), the activation was 4.4%. Cc1cccc(NC(=O)Cn2c(C(F)(F)F)nc3ccccc32)c1C showed an activation of 2.74%. For COc1ccc(C)cc1NC(=O)C(OC(=O)c1cccc(S(=O)(=O)N(C)c2ccccc2)c1)c1ccccc1 (stereo unspecified), the activation was 0.857%. In the case of O=c1c(-c2ccc(Cl)cc2)[n+]([O-])c2ccccc2n1OCc1nc2ccccc2[nH]1, the activation is reported as -0.955%. With CCOc1ccc(CNC(=O)c2cc(-c3ccc(Cl)s3)nc3ccccc23)cc1 the activation was 36.4% (active). CCOC(=O)c1cc(NC(=O)SCC(=O)O)c(C)nc1C gave an activation of 1.84%. Compound COc1cccc(C(=O)NC2(C(F)(F)F)C(=O)Nc3c2c(=O)[nH]c(=O)n3-c2ccc(C)cc2)c1 (stereo unspecified) has an activation of -0.234%. COc1cccc(NC(=O)C(=O)NCC(c2ccc3c(c2)OCO3)N2CCN(C)CC2)c1 (stereo unspecified) gave an activation of 5.73%. Compound O=C(NCCN1C(=O)S/C(=C\c2cccnc2)C1=O)c1ccc(S(=O)(=O)N2CCCC2)cc1 has an activation of 1.07%. Cc1ccccc1OCC(=O)Nc1c(C(=O)Nc2ccccc2F)oc2ccccc12 was tested, and the activation was 20.7%. Cc1nc(C(=O)NCc2ccccc2)sc1C1(C)CC(c2cccnc2)=NO1 (stereo unspecified) was tested, and the activation was 41.4% (active). Work on CCc1nn(CC(=O)N2CCN(c3cccc(C(F)(F)F)c3)CC2)c(=O)c2cc3occc3n12 yielded an activation of -1.81%. Cc1ccc(C(=O)CC2(O)C(=O)N(CCc3ccccc3)c3ccc(Br)cc32)cc1 (stereo unspecified) was tested, and the activation was 9.1%. For Cc1ccc(CNC(=O)c2cccc3c2C(=O)c2ccc(N4CCC(C)CC4)cc2S3(=O)=O)cc1, the activation was 179% (active). Compound Cc1noc2ncnc(NCc3ccccc3Cl)c12 has an activation of 21.4%. With CCCn1c2ccccc2c2cnn(CC(=O)N(CC)c3cc(C)ccc3C)c(=O)c21 the activation was 3.04%. In the case of Cc1ccc(O)c(NC(=S)NC(=O)COc2ccc(Br)cc2)c1, the activation is reported as 54.2% (active). Compound O=C(CCc1ccccc1)Nc1ccc(NC(=O)C2CC2)nc1 has an activation of 5.75%. With O=C(COc1ccc(NC(=O)c2ccccc2[N+](=O)[O-])cc1)c1ccc(F)cc1 the activation was 3.67%. With CC(C)c1ccc(NC(=O)Cn2c3ncccc3c(=O)n2-c2ccccc2)cc1 the activation was 2.49%. Compound COc1ccc(-c2nc3ccc(C(=O)NCc4ccc(C)cc4)cc3nc2-c2ccc(OC)cc2)cc1 has an activation of -0.317%. Compound CCOC(=O)C1CCN(C(=O)CSc2c3c(nc4ccc(Cl)cc24)CCCC3)CC1 has an activation of 3.05%. Cc1nn(C)cc1N1C(=O)c2cccc3c(N)ccc(c23)C1=O was tested, and the activation was 244% (active). Work on Cc1ccc(S(=O)(=O)N2CCCCC2)cc1NC(=O)c1cccnc1 yielded an activation of 4.22%. For CCOC(=O)CNC(=O)c1cc2c(=O)n3cccc(C)c3nc2s1, the activation was -0.0788%. For Cn1nnnc1SCCCNCc1cccc(OCc2ccc(Cl)cc2)c1, the activation was 74.4% (active). Work on CCOc1ccc(Br)cc1CSC(=N)N yielded an activation of 21.9%. In the case of Cc1ccc(NC(=O)Cn2c(=O)n(-c3ccccc3)c(=O)c3c4c(sc32)CCCC4)cc1, the activation is reported as 4.64%. Work on CCOc1cc(CNC(=O)c2sc3ncnc(N(C)C4CCCCC4)c3c2C)ccc1OC yielded an activation of 2.38%. Work on CSc1ccc(C2c3c(oc4ccccc4c3=O)C(=O)N2CCCN2CCOCC2)cc1 (stereo unspecified) yielded an activation of -1.33%. With COCCCNCCOCCOc1ccc(Cl)cc1Br the activation was 13.2%. In the case of O=C(NC1CCN(Cc2ccccc2)CC1)c1cc(Br)c(Br)[nH]1, the activation is reported as 7.63%. Cc1ccc(CNC(=O)Cn2c(=O)ccc3cc(S(=O)(=O)N4CCCC4)ccc32)cc1 showed an activation of -0.173%. COc1cccc(NC(=O)N2CCN(C(=O)c3nsc4ccccc34)CC2)c1 was tested, and the activation was 10.2%. For CC1Cc2cc(S(=O)(=O)CCC(=O)NCc3ccc(Cl)cc3)ccc2N1C(=O)C1CC1 (stereo unspecified), the activation was 14%. With CC(Oc1ccc2ccccc2c1)C(=O)NNC(=S)NC(=O)c1ccco1 (stereo unspecified) the activation was 50.2% (active). Compound CCOC(=O)/C(C#N)=C\c1c(C)cc(C)c(COC(C)=O)c1C has an activation of 0.226%. O=S(=O)(NC1CCCCC1)c1ccc(F)c2ccccc12 was tested, and the activation was 102% (active). COc1ccc(C(=O)NCCCN2CCOCC2)cc1Br was tested, and the activation was 5.3%. For Nc1ccc2nc3c(=O)[nH]c(=S)[nH]c3nc2c1, the activation was 108% (active). For Cc1cccc2sc(N(CCCN(C)C)C(=O)CCS(=O)(=O)c3ccccc3)nc12, the activation was 44.5% (active). With COc1cccc(C(=O)NC2=NC(c3ccc(N(C)C)cc3)CC(=O)N2)c1 (stereo unspecified) the activation was -0.763%. Compound COc1ccc(-c2ccc(CNCCCN3CCOCC3)o2)cc1Cl has an activation of 3.69%. Cc1ccc2nsnc2c1NC(=O)c1ccccc1[N+](=O)[O-] gave an activation of 6.33%. For O=c1c(NCc2cccs2)nccn1-c1ccccc1, the activation was 2.15%. With COCc1nc2ccccc2n1Cc1ccccc1Br the activation was 30.7% (active). Work on C=CCOc1cccc(CNCc2cccnc2)c1 yielded an activation of 3.75%. Compound COCCn1cnc2c1c(=O)n(CC(=O)NN)c(=O)n2Cc1ccccc1 has an activation of 1.04%. In the case of COc1ccc(Cn2ccc3nc(C)c(C(=O)Nc4ccc(C)c(F)c4)cc3c2=O)cc1, the activation is reported as 2.43%.
Also: 0% is about no effect.
